# Reference: PMC4336329 (PLoS ONE, 2015)
# About 14,000 (4.5%) of roughly 310,000 compounds showed an effect of 50% or more. The effect is printed as a negative number. The full list was thinned out, with strong results kept by preference.
# Molecular target: human ether-à-go-go-related gene (hERG) potassium channel (human, UniProt Q12809)
# Experiment: primary screen, population patch clamp on CHO cells stably expressing hERG; higher = less effect of the substance
# 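Note: peak tail current of the secondary pulse compared with the same well before compound.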
# Sequence of human ether-à-go-go-related gene (hERG) potassium channel (Q12809 whole entry, looked up): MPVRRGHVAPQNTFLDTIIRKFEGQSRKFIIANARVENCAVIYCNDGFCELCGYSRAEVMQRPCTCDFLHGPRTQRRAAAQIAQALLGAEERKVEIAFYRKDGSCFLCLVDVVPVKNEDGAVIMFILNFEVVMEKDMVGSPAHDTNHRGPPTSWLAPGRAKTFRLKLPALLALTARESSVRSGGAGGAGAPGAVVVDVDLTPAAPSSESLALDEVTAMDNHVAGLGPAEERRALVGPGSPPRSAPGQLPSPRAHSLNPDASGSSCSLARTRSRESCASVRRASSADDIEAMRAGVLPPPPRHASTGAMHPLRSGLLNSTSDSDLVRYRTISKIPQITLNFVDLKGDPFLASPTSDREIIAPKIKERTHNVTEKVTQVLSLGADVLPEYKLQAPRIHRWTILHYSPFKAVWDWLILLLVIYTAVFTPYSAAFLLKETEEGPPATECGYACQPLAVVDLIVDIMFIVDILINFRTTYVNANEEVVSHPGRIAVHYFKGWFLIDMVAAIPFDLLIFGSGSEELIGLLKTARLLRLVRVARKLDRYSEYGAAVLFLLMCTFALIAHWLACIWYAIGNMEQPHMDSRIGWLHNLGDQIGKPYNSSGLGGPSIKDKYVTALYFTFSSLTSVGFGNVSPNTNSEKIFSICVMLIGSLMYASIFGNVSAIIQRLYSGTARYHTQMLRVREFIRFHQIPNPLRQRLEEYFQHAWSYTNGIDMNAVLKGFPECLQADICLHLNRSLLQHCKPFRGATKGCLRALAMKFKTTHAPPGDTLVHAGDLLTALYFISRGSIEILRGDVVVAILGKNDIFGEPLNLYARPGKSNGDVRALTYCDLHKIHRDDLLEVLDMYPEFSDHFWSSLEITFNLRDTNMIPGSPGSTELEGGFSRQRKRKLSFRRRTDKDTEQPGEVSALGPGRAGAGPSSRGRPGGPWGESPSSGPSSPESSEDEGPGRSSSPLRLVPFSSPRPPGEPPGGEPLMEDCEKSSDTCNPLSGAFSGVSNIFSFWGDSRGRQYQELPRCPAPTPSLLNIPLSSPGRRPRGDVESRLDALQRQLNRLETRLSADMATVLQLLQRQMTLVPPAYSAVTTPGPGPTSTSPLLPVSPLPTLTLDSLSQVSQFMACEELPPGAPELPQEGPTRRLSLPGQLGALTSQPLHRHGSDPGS
row,SMILES,"hERG current change (%, negative = inhibition) at 10uM [%]"
1,O=C1CSC(=S)N1c1ccc(Cl)c(Cl)c1,20.7
2,O=C(CSc1nc2ccccc2c(=O)n1-c1ccccc1Cl)NC1CCS(=O)(=O)C1 (centres unmarked),6.55
3,Cc1nnc(SCc2ccccc2)nc1/C=C/NOCc1ccc(Cl)cc1Cl,13.9
4,O=c1c2ccccc2nc(/C=C/c2cccc([N+](=O)[O-])c2)n1CCCO,-43
5,CCN(CC)CCOc1ccc2nc(N(C)C)sc2c1.Cl,11.1
6,CCOC(=O)c1cc2c(=O)n3ccccc3nc2n(Cc2ccco2)c1=NC(=O)c1ccccc1OC,-68.9
7,COc1ccc(NC(=O)CN2C(=O)NC3(CCCC3)C2=O)cc1,13.7
8,Cc1ccc(NCc2n[nH]c(=S)n2-c2ccccc2)cc1,15
9,COc1ccccc1C1(CCN=Cc2ccc(N(C)C)cc2)CCOC(C)(C)C1 (centres unmarked),-2.03
10,C/C(=N\NC(=S)NC(C)C)c1ccc(C(C)(C)C)cc1,11.1
11,O=S(=O)(c1ccc(O)cc1)c1ccc(O)cc1,16.9
12,CCOC(=O)c1sc(=NC(=O)CCSc2ccccc2)n(C)c1C,-11.8
13,CCCCCCCOC(=O)c1nc(Cl)c(Cl)c(N)c1Cl,-4.56
14,CCN(Cc1ccc(OC)c(COC)c1)CC1CCCN(CCc2cccc(OC)c2)C1 (centres unmarked),-26.3
15,COc1ccc2oc(-c3ccccc3)c(C(=O)N3CCOCC3)c2c1,-8.44
16,O=C(c1cccs1)N1CCCN(c2ncnc3scc(-c4ccccc4)c23)CC1,-60.7
17,Cc1ccc(CNC(=O)C2CCCN(c3nc4ccccc4o3)C2)cc1 (centres unmarked),-1.06
18,Cn1c(=O)n(C)c2cc(NC(=O)COc3ccc(F)cc3F)ccc21,-13.6
19,FC(F)(F)c1nnc2c(Sc3ccc(Cl)cc3)nc3ccccc3n12,13.5
20,COc1ccc(Br)cc1/C=N/NC(=O)C(c1ccncc1)N1CCOCC1 (centres unmarked),7.87
21,O=c1c2ccccc2nc(/C=C/c2ccc3c(c2)OCO3)n1-c1ccccc1,-26
22,O=C(c1cccc([N+](=O)[O-])c1)N1CCCN(C(=O)c2cccc([N+](=O)[O-])c2)CC1,-42

row,SMILES,"hERG current change (%, negative = inhibition) at 10uM [%]"
1,Cc1sc2ncnc(N3CCN(S(=O)(=O)c4ccc(Br)cc4)CC3)c2c1C,-47.5
2,CCn1c(SCc2ccccc2)nc2ccccc2c1=O,2.76
3,CCOC(=O)N1CCN(Cc2nc(N)nc(Nc3ccc(OCC)cc3)n2)CC1,-67.6
4,COc1ccccc1-c1nnc(SCC(=O)NC2CCS(=O)(=O)C2)n1CCc1ccccc1 (centres unmarked),8.05
5,CCCCN(C)CCCNC(=O)CN1N=C(c2ccc(Cl)cc2)CCC1=O,-56.7
6,C(=N\Nc1nncc2ccccc12)/c1ccccc1,1.52
7,Cl.OCCNc1nc(-c2ccccc2)nc2ccccc12,2.57
8,COCc1ccc([C@@H]2C[C@H]3CN(Cc4cccnc4)C(=O)[C@]34CCCN24)o1,-3.38
9,COc1cccc(NC(=O)c2ccc3c(c2)CCN3S(C)(=O)=O)c1,3.4
10,Clc1ccc(OCCN2CCOCC2)cc1,17
11,CC(NC(=O)NC1CCCCC1)c1ccccc1 (centres unmarked),-3.12
12,COc1ccc(-c2nnc(-c3cc4c(ccc5ccccc54)oc3=O)o2)cc1,-8.75
13,CC(C)Nc1nc(SC(C)C(=O)Nc2ccccc2)nc(N(C)C)n1 (centres unmarked),-51.4
14,O=C(N/N=C/c1ccoc1)c1cc(Br)ccc1O,14.2
15,CC(=O)N1CCCN(C(=O)c2cc(COc3c(F)cccc3F)on2)CC1,6.58
16,Cn1c(SCCCC(=O)c2ccc(F)cc2)nnc1-c1ccncc1,-59.6
17,O=C(CCCN1CCC(O)(c2ccc(Br)cc2)CC1)c1ccc(F)cc1,-79.7
18,COc1cccc2c1Oc1ncccc1N(C(=O)CCC(=O)NCc1ccc(F)cc1)C2,-32.6
19,CN1CCc2nc(NC(=O)COc3ccc4ccccc4c3)sc2C1,-56.2
20,CCc1ccccc1N1C(=O)/C(=C/c2ccc(N3CCN(C)CC3)o2)C(=O)NC1=S,1.18
21,CC[N+](CC)(CC(=O)Nc1c(C)cccc1C)Cc1ccccc1.O=C([O-])c1ccccc1,14.7
22,O=C(NCCc1ccccc1)C(=O)NCC1CCCN1S(=O)(=O)c1ccccc1 (centres unmarked),-41.9
